Data: the supplement of paper PMC10681739

Columns and labels:
RUNX1 [1] = target: RUNX1 (UniProt Q01196); assay: RUNX1 binding intensity (PBM fluorescence), RUNX1 alone (arbitrary fluorescence units); higher = stronger binding; conditions: RUNX1 concentration 2 nM; ETS1 concentration 0 nM
Method: (§1)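 Cooperative gcPBM on 36-bp genomic probes with neighbouring ETS1 and RUNX1 sites. Recombinant human RUNX1 (2 nM) was incubated alone or with ETS1 (25 nM) and detected with anti-RUNX1 antibody plus Alexa488 secondary. Values are medians over 4 replicate spots; the RUNX1+ETS1 data were normalised to the RUNX1-only data. The probes sit in constant array flanks that are not printed.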

ETS1 = target: T1, ETS1 (UniProt P14921); assay: ETS1 binding intensity (PBM fluorescence) in presence of RUNX1, normalised to ETS1-only experiment (arbitrary fluorescence units); higher = stronger binding; conditions: ETS1 concentration 1 nM; RUNX1 concentration 25 nM
T1 sequence: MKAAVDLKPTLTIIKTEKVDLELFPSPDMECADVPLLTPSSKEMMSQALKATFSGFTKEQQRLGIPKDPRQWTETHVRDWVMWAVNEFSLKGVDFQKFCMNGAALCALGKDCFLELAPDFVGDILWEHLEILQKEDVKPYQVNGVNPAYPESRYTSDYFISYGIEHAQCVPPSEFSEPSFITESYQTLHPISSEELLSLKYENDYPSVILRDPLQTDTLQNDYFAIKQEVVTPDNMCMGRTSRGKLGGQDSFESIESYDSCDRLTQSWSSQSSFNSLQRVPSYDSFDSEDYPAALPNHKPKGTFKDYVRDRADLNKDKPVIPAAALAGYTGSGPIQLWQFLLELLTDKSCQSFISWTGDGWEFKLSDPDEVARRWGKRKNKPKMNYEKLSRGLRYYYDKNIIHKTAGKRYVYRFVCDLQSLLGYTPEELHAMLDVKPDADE

RUNX1 [2] = target: RUNX1 (UniProt Q01196); assay: RUNX1 binding intensity (PBM fluorescence) in presence of ETS1, normalised to RUNX1-only experiment (arbitrary fluorescence units); higher = stronger binding; conditions: RUNX1 concentration 2 nM; ETS1 concentration 25 nM
Method: as §1
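Wherever RUNX1 binding intensity (PBM fluorescence) in presence of ETS1, normalised to RUNX1-only experiment is given: Full-length recombinant human ETS1 or RUNX1 bound to double-stranded 36-bp genomic probes on microarrays, detected by protein-specific primary antibody and Alexa488 secondary, spot fluorescence as median of four replicate spots.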
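Wherever RUNX1 binding intensity (PBM fluorescence), RUNX1 alone is given: Full-length recombinant human RUNX1 bound to double-stranded 36-bp genomic probes on a high-density microarray, scored as Alexa488 fluorescence per spot via anti-RUNX1 antibody, median of four replicate spots.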

Sequence of RUNX1 (Q01196 whole entry): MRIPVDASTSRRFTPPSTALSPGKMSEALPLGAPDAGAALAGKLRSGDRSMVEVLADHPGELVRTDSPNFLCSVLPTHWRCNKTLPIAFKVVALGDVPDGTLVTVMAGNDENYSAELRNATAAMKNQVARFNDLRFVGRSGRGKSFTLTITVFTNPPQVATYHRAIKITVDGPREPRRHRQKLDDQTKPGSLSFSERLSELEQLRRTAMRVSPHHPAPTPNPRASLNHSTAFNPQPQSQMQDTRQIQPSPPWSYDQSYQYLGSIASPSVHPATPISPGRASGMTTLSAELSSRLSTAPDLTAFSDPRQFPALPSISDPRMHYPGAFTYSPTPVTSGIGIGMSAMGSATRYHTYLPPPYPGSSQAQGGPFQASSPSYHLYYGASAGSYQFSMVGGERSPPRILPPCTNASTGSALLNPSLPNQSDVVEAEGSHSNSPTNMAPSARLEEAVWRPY

Row | Sequence | RUNX1 binding intensity (RUNX1 [1]) | ETS1 binding intensity (ETS1) | RUNX1 binding intensity (RUNX1 [2])
1 | TGTGTCACTTCCCTATCTGTTGCGGTTGTTCACTCC | 1340 | 841 | 2930
2 | GGAGAGTTGACTTCCGGCGGCTTGTGGGAGTGCTGG | 771 | 2640 | 1820
3 | CTTTGTTACTTTGGGGAAATGTGGTTCTGCGCCACC | 1110 |  | 927
4 | CTTGTGCCTACATCCTGTAGCTGTGGTTTAGGGACG | 887 | 6810 | 2050
5 | CTAGCCAGGAAGATAAAGAAGAAACCACCAAAGAGA | 870 |  | 834
6 | CAACCCAAGGGGATGTGCTCACTGCGGTGAGGAGGC | 806 |  | 893
7 | GGGGGAAGCTTCCTGAGGTGAAATAGACCGCTGTGC | 735 |  | 960
8 | TTAACTCCACGGAAGAATAAACCACCACCGCTCACC | 1080 |  | 908
9 | AGACTCCATCCGCCATGTTGGATGCCGCAGATTCGC | 813 |  | 1050
10 | CCCCTCCCTGCTTCCTGTGTGGTGAGGGGTGATCAG | 782 | 2040 | 1870
11 | GGGCGCGACTTCCGGGGCGGCGGTTGCATCAGATTC | 774 |  | 2100
12 | CCCTCCTCTTTCGTTTCCTAACCGCAAATTCCATCA | 58200 |  | 53700
13 | GGCCGTTCTTCCGCCTGCAGGGTGGTCAGCGGAGGT | 712 | 446 | 1010
14 | CTTTCTGGTTTCCTTCCTTTTTGGTTTTGGTTTCAT | 1630 |  | 2830
15 | AGACCCGGATATGCGCCGGGGACCCCCAGACCGCGC | 733 | 697 | 969
16 | AAGACACCAACGCTCGGAAACCGCCAGACACCAACG | 945 |  | 916
17 | CCCATCCATCCGCCTCCAAAGTAACCTCAAGAATTT | 2140 |  | 2490
